Most compounds without a hit are left out; they make up all but 19% or so of the library.
DT40 TDP1 CPT: DT40-hTDP1 cell growth loss with CPT. chicken DT40 Tdp1-/-;hTDP1 cells + 20 nM CPT, ATP luminescence, 48 h. Potency, µM (highest dose often 46.2 µM), for the others: at the highest dose activity change, negative = growth inhibition, usual class: inhibitors. actives 12% (n = 420,000). AID 686979; also: potency is read from the fitted curve at half-maximal effect; nearly all actives have a fitted effect of over 55% in size
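Cell growth measured by CellTiter-Glo luminescence after a minimum 48 h, 37 C compound exposure with 20 nM CPT in Tdp1-knockout DT40 cells stably expressing hTDP1, seeded 400/well; qHTS titration format.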
DT40 TDP1 no CPT: qHTS for Inhibitors of human tyrosyl-DNA phosphodiesterase 1 (TDP1): qHTS in cells in absence of CPT. Potency, µM (series often up to 46.2 µM), for inactives: at the highest dose activity change, negative = growth inhibition, actives largely listed as inhibitors. DT40 Tdp1-/- hTDP1 cells, no CPT, ATP luminescence, 48 h. actives 15% (n = 420,000); also: potency is read from the fitted curve at half-maximal effect; nearly all actives have a fitted effect of over 55% in size
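Chicken DT40 Tdp1-/- cells stably complemented with human TDP1 were seeded at 400 cells/well with DMSO in place of 20 nM camptothecin. After compound pinning, cells grew at least 48 hr at 37 °C; viability read by CellTiter-Glo luminescence.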
IL1B secr inh: inflammasome signaling inhibition, IL-1 beta readout; activity change, % at 57.5 µM; actives 4.7% (n = 360,000); THP-1 LPS/ATP IL-1B secretion, AlphaLISA, 16 h; active compounds read low; in the data active = activity change below about -50%; inconclusive = mostly about -30% to -49%
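Secreted IL-1B measured by AlphaLISA bead assay after 16 h compound exposure of THP-1 cells; compounds (final up to 57.5 uM) added 1 h before LPS (250 ng/mL) and ATP (1.25 mM) stimulation; lower signal means less secretion.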
HT1080NT lethal: kills 2HG-producing HT-1080-NT fibrosarcoma cells. HT-1080-NT fibrosarcoma viability, CellTiter-Glo ATP luminescence, 48 h. Potency, µM (doses to about 46.1 µM), for the others: top-dose activity, negative = less viability, hits mostly cytotoxic. actives 1.6% (n = 360,000). AID 686970;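 also: NT is the 2HG producing partner of a matched IDH1 knockdown line; potency is read from the fitted curve at half-maximal effect; 0% = DMSO-treated cells and -100% = media-only wells without cells; nearly all actives have a fitted effect of over 55% in size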
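Viability by CellTiter-Glo luminescence after 48 h compound exposure at 37C of HT-1080-NT cells (750/well, RPMI, 5% FBS). % activity scaled between DMSO wells and medium-only wells, then curve-fitted and categorized by curve class.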
HT1080 IDH1KD tx: HT-1080 IDH1 knockdown cell toxicity (counter line); Potency, µM (highest dose often 46.1 µM), inactives show at the highest dose activity, negative = toxicity, most hits filed as cytotoxic; HT-1080 IDH1 knockdown viability, ATP luminescence, 48 h; AID 686971; actives 2% (n = 360,000);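 also: potency is read from the fitted curve at half-maximal effect; 0% = DMSO wells and -100% = cell-free medium wells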
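% activity derives from luminescence (CellTiter-Glo), normalised to DMSO and no-cell wells. HT-1080-IDH1KD cells, 750/well, had 48 h compound exposure at 37 °C.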
The depositor's hits bear a star; i = inactive; u = inconclusive; x = no result shown. Unless noted, calls follow the shape of the dose curve; as a rule, active = well fitted curve in the direction sought with a large enough effect; inconclusive = small, poorly fitted or top-dose-only effect, or another doubt; inactive = no such curve, though single readings can be large; an effect the other way counts as inactive or inconclusive. Unless noted, % is scaled to controls: 0 for no effect and ±100 for the full control effect.

SMILES | DT40 TDP1 CPT | DT40 TDP1 no CPT | IL1B secr inh | HT1080NT lethal | HT1080 IDH1KD tx
O=C(COC(=O)Cc1ccsc1)Nc1ccc(Cl)c(S(=O)(=O)N2CCOCC2)c1 | u | -12% | 9 | 0% | -6%
O=C1COc2cc(S(=O)(=O)NCc3ccco3)c(Cl)cc2N1 | 18µM* | u | x | x | x
CC(=O)c1cn(C)c(=O)[nH]c1=O | -1% | 2% | 6 | 10% | 17%
Cc1cc(N2C(=O)c3ccc(C(=O)Nc4ccc(CC(=O)O)cc4)cc3C2=O)no1 | 0% | 20% | -22 | -4% | 0%
Cc1ccc(C(=O)CSc2nnc3ccc4ccccc4n23)cc1 | u | 16µM* | x | x | x
CC(C)(C)SCCNC(=O)c1ccc(Cl)c([N+](=O)[O-])c1 | u | 16µM* | u | 14% | 18%
COc1cc(-c2noc(C)c2C(=O)NCCc2c[nH]c3ccccc23)cc(OC)c1OC | u | u | -26 | -1% | -13%
CCC(C)n1cnc2c(c1=O)c1nc3ccccc3nc1n2Cc1ccc(OC)cc1 (centres undefined) | u | 15µM* | -25 | u | 7%
CCCCCCN1CCN(C2CN(Cc3cn(Cc4cc(C)cc(C)c4)nn3)S(=O)(=O)C2)CC1 (centres undefined) | u | 16µM* | u | u | u
CCOc1ccccc1C1CC(=O)NC(C)=C1C(=O)OCc1ccc(C)cc1 (centres undefined) | u | 16µM* | x | x | x
Cc1ccc(C)c(N(C)C(=O)COc2cc(=O)n(C)c3ccccc23)c1 | u | u | 0 | -2% | 3%
CCCC[C@@H]1CNCCN1CC1(c2ccccc2)CC1 | 12µM* | 12µM* | u | -13% | -2%
Cc1ccc(Cl)cc1N1CCN(C(=O)c2cnn(C(C)(C)C)c2C2CCN(C(=O)OC(C)(C)C)CC2)CC1 | 26µM* | u | x | x | x
C[C@H]1CN([C@@H](C)CO)C(=O)c2cc(C#Cc3cccnc3)cnc2O[C@H]1CN(C)Cc1ccc(F)cc1 | u | u | -8 | 1% | 0%
Cc1ccsc1C(=O)OC(C)C(=O)Nc1ccc(Cl)cn1 (centres undefined) | u | 26µM* | 0 | 9% | -2%
COc1cccc(NC(=S)NNC(=O)C(C)n2nc(C)c([N+](=O)[O-])c2C)c1 (centres undefined) | -6% | 0% | 10 | -1% | 2%
Cc1ccc(C)c(COC(=O)CCN=C2NS(=O)(=O)c3ccccc32)c1 | -18% | -6% | 9 | 5% | -2%
COc1ccc(-c2nc3scc(CCNS(=O)(=O)c4c(C)noc4C)n3n2)cc1OC | -21% | u | x | x | x
N=c1oc2ccc(Cl)cc2cc1C(=O)NC1CCCCCC1 | 26µM* | 21µM* | x | u | 29%
COc1ccc(/C=C2\Oc3ccccc3C2=O)cc1 | u | 18µM* | -6 | 10% | -2%
CN(C)S(=O)(=O)Oc1cccc(C(=O)Nc2ccc([N+](=O)[O-])cc2)c1 | u | 8.2µM* | 8 | -22% | u
CCC(Cc1ccccc1)NS(=O)(=O)c1csc(C(N)=O)c1 (centres undefined) | 2% | 24% | 10 | 30% | 9%
CCCNC(=O)C1CCN(S(=O)(=O)c2cccc3nonc23)CC1 | -17% | 0% | 7 | 13% | 1%
COc1ccc(OC)c(C(=O)Cn2c3[n+](c4ccc(C(F)(F)F)cc42)CCCCC3)c1 | 5.2µM* | 5.8µM* | -5 | 1% | 23%
CC(C)[C@H](NC(=O)N1CCn2c1nc1ccccc12)C(=O)NCc1ccc(F)cc1 | u | -19% | -94* | -12% | -14%
SMILES | DT40 TDP1 CPT | DT40 TDP1 no CPT | IL1B secr inh | HT1080NT lethal | HT1080 IDH1KD tx
COC(=O)c1ccccc1N=Nc1c(N)n[nH]c1N | -1% | -19% | -60* | 3% | 0%
O=C(NCC1CCCO1)c1cccc(Oc2ccc([N+](=O)[O-])cc2Cl)c1 (centres undefined) | u | 21µM* | 6 | -7% | -5%
N=C(N)SCc1cn(-c2ccccc2)nc1-c1ccc(Br)cc1 | 9.2µM* | 7.3µM* | -77* | 5.2µM* | 5.2µM*
COCCN1C[C@@H](CO)O[C@@H](n2cnc3c(NCc4ccc(F)cc4)ncnc32)C1 | -27% | -11% | 10 | u | 29%
C=CCN1C(=O)c2ccc(C(=O)N(C)CC(=O)Nc3ccccc3C(F)(F)F)cc2C1=O | 3% | 1% | i | -1% | -1%
CCOc1ccccc1NC(=O)c1c2c(nc3ccccc13)C(=O)N(C1CCCCC1)C2 | 6.5µM* | 5.8µM* | x | x | x
O=C(CN1C(=O)NC2(CCCCCC2)C1=O)c1ccc(Cl)cc1 | -20% | -4% | 0 | -9% | -2%
COc1ccc(NC(=O)CN(C)CC(=O)Nc2sc3c(c2C(N)=O)CCC3)cc1 | 21µM* | u | 6 | -9% | -3%
Cc1sc(=NC(=O)c2ccco2)n(C)c1-c1ccc(Cl)cc1 | 12µM* | 12µM* | -16 | -2% | -1%
c1ccc(-c2nccc(-c3ccco3)n2)nc1 | u | u | -26 | 21% | 6%
CCSc1nc2ccccc2c(=O)n1-c1c(C)n(C)n(-c2ccccc2)c1=O | -22% | u | -17 | -5% | -2%
N=c1sccn1CC(=O)Nc1ccccc1Oc1ccccc1 | -1% | -10% | -29 | -7% | -5%
CCN(CC)c1ccc(N=Cc2c(C)[nH]c3ccccc23)cc1 | 6.5µM* | 9.2µM* | 23 | u | u
COc1ccc(N2C(=O)C3CCCN3C2=O)cc1 (centres undefined) | 14% | -9% | 0 | 20% | 14%
NC(=O)C1CCN(S(=O)(=O)c2cc3c(cc2Cl)NC(=O)CO3)CC1 | 8% | -2% | x | x | x
COc1ccc(/C=C(\C#N)c2nc(-c3cc4c(ccc5ccccc54)oc3=O)cs2)cc1O | 2.9µM* | 3.3µM* | x | x | x
COc1ccc(OC)c(Nc2nc(-c3ccc(C)cc3)nc3ccccc23)c1 | u | -28% | x | x | x
CCOc1ccc(NCc2cccn2-c2nnc(N3CCC(C(=O)NCCCN4CCCCC4)CC3)s2)cc1 | u | 23µM* | -6 | -26% | 0%
Cc1cccc(C2c3[nH]c4ccccc4c3CCN2C(=O)c2ccc(=O)[nH]c2)n1 (centres undefined) | 6% | -22% | 32 | -2% | -4%
CSc1ccc(CCNC(=O)C2=C(C)C(=O)OC23CCCCC3)cc1 | -5% | -21% | x | x | x
CCCN(CC(=O)Nc1ccccc1OC)C(=O)Cc1ccc2c(c1)CCC2 | 18µM* | u | 1 | -4% | 0%
COc1ccc(/C=C2\Sc3ccc(C(=O)NCC4CCCO4)cc3N(C)C2=O)cc1 (centres undefined) | u | -18% | 7 | u | -7%
CC1=C(c2ccc(C)c(C)c2)S(=O)(=O)N=C1N1CCN(c2cccc(C)c2)C(C)C1 (centres undefined) | 18µM* | 10µM* | x | x | x

Source: PubChem BioAssay
